Data on 16 compounds can be found in PubChem BioAssay (EPA / NIEHS).

Calls of active or inactive are those of the source. How the source made its calls: active means hit-call score of the fitted dose curve at least 0.9, where 1 is the maximum; inactive means score below 0.9.

Holding throughout (details): mRNA level, 48 h; actives raise or lower the signal
Read-out in experiment [1]: Glutamate-cysteine ligase catalytic (GCLC), GCLC (gene 2729)
Briefly: LTEA_HepaRG_GCLC: Life Technologies and Expression Analysis (LTEA) Assay for Glutamate-cysteine ligase catalytic (GCLC) using HepaRG (AID 2283498). Put shortly:
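Differentiated human HepaRG cells, plated 48 h then switched to serum-free induction medium, were exposed in duplicate for 48 h to 8 half-log concentrations topping at 100 uM in 0.5% DMSO. GCLC mRNA was quantified by qRT-PCR against ACTB, GAPDH and POLR2A.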

Read-out in experiment [2]: growth arrest and DNA damage 45 (GADD45G), GADD45G (gene 10912)
The experiment is described as follows: LTEA_HepaRG_GADD45G: Life Technologies and Expression Analysis (LTEA) Assay for growth arrest and DNA damage 45 (GADD45G) using HepaRG (AID 2283499). Put shortly:
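Human hepatic HepaRG line treated 48 h with chemicals (eight concentrations, half-log steps from 100 uM); transcript induction or repression of GADD45G scored by qRT-PCR versus DMSO vehicle.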

Read-out in experiment [3]: Glutamate-cysteine ligase regulatory (GCLM), GCLM (gene 2730)
Briefly: LTEA_HepaRG_GCLM: Life Technologies and Expression Analysis (LTEA) Assay for Glutamate-cysteine ligase regulatory (GCLM) using HepaRG (AID 2283500). The essentials: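 Cells were plated, cultured 48 h, switched to serum-free induction medium, then dosed in duplicate for 48 h at eight half-log concentrations up to 100 uM. RNA was then profiled by qRT-PCR; gain or loss versus DMSO was fitted.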

Read-out in experiment [4]: Glutathione S-transferase M3 (GSTM3), GSTM3 (gene 2947)
The experiment is described as follows: LTEA_HepaRG_GSTM3: Life Technologies and Expression Analysis (LTEA) Assay for Glutathione S-transferase M3 (GSTM3) using HepaRG (AID 2283501). The essentials: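 Changes in GSTM3 expression, an oxidative-stress marker, were scored by bidirectional curve fitting against 0.5% DMSO vehicle. Human HepaRG cultures received chemicals for 48 h in duplicate, highest concentration 100 uM with half-log dilutions.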

Read-out in experiment [5]: Heat shock 70 kDa protein 1 (HSPA1A), gene 3303
Briefly: LTEA_HepaRG_HSPA1A: Life Technologies and Expression Analysis (LTEA) Assay for Heat shock 70 kDa protein 1 (HSPA1A) using HepaRG (AID 2283502). The essentials:
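Readout is HSPA1A transcript level by microfluidic qRT-PCR, normalized to three housekeeping genes and analysed for gain or loss of signal relative to 0.5% DMSO. Human HepaRG cultures received test chemicals for 48 h at up to 100 uM.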

Read-out in experiment [6]: 3-Hydroxy-3-Methylglutaryl-CoA Synthase 2 (HMGCS2), HMGCS2 (gene 3158)
Briefly: LTEA_HepaRG_HMGCS2: Life Technologies and Expression Analysis (LTEA) Assay for 3-Hydroxy-3-Methylglutaryl-CoA Synthase 2 (HMGCS2) using HepaRG (AID 2283504). Put shortly: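 Expression of HMGCS2 in human HepaRG liver cells is measured by qRT-PCR 48 h after dosing (highest 100 uM, half-log series, 0.5% DMSO). Values come from bidirectional concentration-response fitting with DMSO as baseline.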

Read-out in a further experiment: HGF (gene 3082)
The experiment is described as follows: LTEA_HepaRG_HGF: Life Technologies and Expression Analysis (LTEA) Assay for Hepatocyte Growth Facto (HGF) using HepaRG (AID 2283505). The essentials:
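Gain or loss of HGF mRNA in human HepaRG liver cells after 48 h chemical exposure; eight concentrations up to 100 uM with 0.5% DMSO vehicle, quantified by TaqMan qRT-PCR.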

Read-out in experiment [7]: Insulin Like Growth Factor 1 (IGF1), IGF1 (gene 3479)
Briefly: LTEA_HepaRG_IGF1: Life Technologies and Expression Analysis (LTEA) Assay for Insulin Like Growth Factor 1 (IGF1) using HepaRG (AID 2283506). Put shortly: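 HepaRG, plated 48 h, then switched to serum-free induction media; test chemical 8-pt half-log from 100 uM (0.5% DMSO), duplicate, 48 h. Lysis in RLT, TaqMan qRT-PCR, norm. ACTB/GAPDH/POLR2A. Bidirectional fit vs DMSO.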

Read-out in experiment [8]: Intercellular Adhesion Molecule 1 (ICAM1), ICAM1 (gene 3383)
The experiment is described as follows: LTEA_HepaRG_ICAM1: Life Technologies and Expression Analysis (LTEA) Assay for Intercellular Adhesion Molecule 1 (ICAM1) using HepaRG (AID 2283507). The essentials: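 Gain or loss of transcript in HepaRG hepatic cells is quantified by qRT-PCR after 48 h chemical exposure (up to 100 uM, half-log steps), with DMSO as baseline.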

Read-out in experiment [9]: Interleukin 6 (IL6), IL6 (gene 3569)
The experiment is described as follows: LTEA_HepaRG_IL6: Life Technologies and Expression Analysis (LTEA) Assay for Interleukin 6 (IL6) using HepaRG (AID 2283509). Put shortly: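 Differentiated human HepaRG cells, plated 48 h then switched to serum-free induction medium, were exposed in duplicate for 48 h to eight half-log concentrations up to 100 uM in 0.5% DMSO. IL6 mRNA measured by qRT-PCR, normalized to ACTB/GAPDH/POLR2A.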

Regarding `O=C(c1ccccc1)c1ccccc1`, the compound was called inactive in [1], in experiment [2], in experiment [3], in experiment [4], in experiment [5] and in experiment [6]. Moreover, the compound was called inactive (with HGF (gene 3082); in experiment [7]; in [8]; in [9]).

Take `CS(=O)(=O)c1ccc([C@@H](CC2CCCC2)C(=O)Nc2cnccn2)cc1Cl`: the compound was classed as inactive in experiment [1], in [2], in [4], in experiment [5] and in experiment [9]. The AC50 was 50 µM (active) in experiment [3], 74.3 µM (active) in experiment [6], 32.8 µM (active) in [7] and 73.7 µM (active) in experiment [8].

Turning to `Cc1[nH]nc2c1N=C(c1ccccc1Cl)c1cc([N+](=O)[O-])ccc1N2`, the AC50 in experiment [1] was 2.83 µM (active); in experiment [2] it was 0.557 µM (active); in [4], 50 µM (active); in experiment [6], 28.8 µM (active); with HGF (gene 3082) it was 2.84 µM (active); in [7] it was 1.88 µM (active). Moreover, the outcome in [3], in experiment [5] and in [8] was inactive.

On to `CCCCCCCCCCCCOS(=O)(=O)O`, for which the compound was classed as inactive (in experiment [1]; in [2]; in experiment [3]; in experiment [4]; in the experiment with HGF (gene 3082); in experiment [8]). In addition, the result in experiment [9] was inactive. Also, the AC50 in experiment [5] is 50 µM (active); in experiment [6], 86.6 µM (active).

For `CCCCC(CC)C(=O)O` (centres undefined), the result in experiment [1], in experiment [2], in experiment [3], in [4], in experiment [5] and in [6] was inactive. Besides, the compound was classed as inactive (with HGF (gene 3082); in experiment [7]; in [8]; in experiment [9]).

Consider `O=C(CCCN1CCC(O)(c2ccc(Cl)cc2)CC1)c1ccc(F)cc1`, for which the AC50 in experiment [1] was 77.1 µM (active); in [2], 50 µM (active); in [3], 71.9 µM (active); in [5] it was 74.3 µM (active); in experiment [6], 84.4 µM (active); in experiment [7] it was 78.5 µM (active). Further, the AC50 is 75 µM (active) in [8] and 80.9 µM (active) in [9]. The result in experiment [4] was inactive.

Turning to `CN(C)CCOC(c1ccccc1)c1ccccc1`, the compound was classed as inactive in experiment [1], in [2], in experiment [3], in experiment [4], in experiment [5] and in [6]. In addition, the result (with HGF (gene 3082); in experiment [7]; in experiment [8]; in experiment [9]) was inactive.

Regarding `CCC(C)c1ccccc1O` (centres undefined), the compound was classed as inactive in experiment [1], in experiment [2], in experiment [3], in experiment [4], in experiment [5] and in experiment [6]. Further, the compound was classed as inactive (with HGF (gene 3082); in experiment [7]; in [8]; in experiment [9]).

On to `CC(=O)Nc1ccc(O)cc1`, for which the compound was called inactive in [1], in experiment [2], in experiment [3], in experiment [4], in experiment [5] and in experiment [6]. Also, the result in experiment [7], in experiment [8] and in [9] was inactive.

For the compound `CCCCC=O`, the outcome in experiment [1], in [2], in [3], in [4], in experiment [5] and in [6] was inactive. Further, the call (with HGF (gene 3082); in [7]; in experiment [8]; in experiment [9]) was inactive.

For the compound `CCCCCCCCCCCCCCC`, the compound was classed as inactive in [1], in [2], in experiment [3], in experiment [4], in experiment [5] and in experiment [6]. Moreover, the call (with HGF (gene 3082); in [7]; in experiment [8]; in experiment [9]) was inactive.

With `CN(Cc1cnc2nc(N)nc(N)c2n1)c1ccc(C(=O)N[C@@H](CCC(=O)O)C(=O)O)cc1`, the compound was called inactive (in experiment [1]; in experiment [2]; in experiment [3]; in experiment [4]; in experiment [6]; with HGF (gene 3082)). Further, the compound was classed as inactive in experiment [7], in [8] and in [9].

With `OCC(CO)(CBr)CBr`, the compound was called inactive in experiment [1], in [2], in experiment [3], in experiment [4], in experiment [5] and in experiment [6]. Further, the compound was classed as inactive (in the experiment with HGF (gene 3082); in experiment [7]; in experiment [8]; in [9]).

For the compound `O=C1NS(=O)(=O)c2ccccc21`, the compound was classed as inactive in experiment [1], in experiment [2], in experiment [3], in experiment [4], in [5] and in experiment [6]. Also, the compound was called inactive (with HGF (gene 3082); in [7]; in [8]; in experiment [9]).

`N=C(N)c1ccc(OCCCCCOc2ccc(C(=N)N)cc2)cc1`: the AC50 in [1] was 27.9 µM (active); in experiment [2], 4.37 µM (active); in experiment [4], 5.05 µM (active); in [5], 26.5 µM (active); in experiment [6], 7.77 µM (active); with HGF (gene 3082), 13.8 µM (active). Also, the AC50 is 11.1 µM (active) in experiment [7], 10.9 µM (active) in experiment [8] and 9.85 µM (active) in experiment [9]. For the same compound, the compound was classed as inactive in [3].

`CCCCc1oc2ccccc2c1C(=O)c1cc(I)c(OCCN(CC)CC)c(I)c1`: the AC50 is 67.4 µM (active) in experiment [1]; 55.1 µM (active) in experiment [2]; 61.8 µM (active) in experiment [3]; 37.8 µM (active) in experiment [4]; 60 µM (active) in [5]; 61.6 µM (active) in experiment [6]. The AC50 in [7] was 46.2 µM (active); in experiment [8], 59.5 µM (active); in [9], 61.9 µM (active). The call with HGF (gene 3082) was inactive.
